# Laboratory results as given in PubChem BioAssay AID1159580 (chemical genetic matrix, 2015).
# Screen size: about 5,500 compounds; about 2,000 (36%) were called active. Another 18% or so got no clear call; they are omitted. The list shows a part of the results. Unmarked numbers belong to inactive results. Rule as the data show it: active = normalized growth mostly below about 0.91 (no sharp cut-off); inconclusive = no clear call, values can overlap the other calls; inactive = mostly above about 0.92.
# Assay: chemical genetic growth profiling, strain panel (AID 1159580);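 also: tested at 20 µM; growth read once vehicle control cultures reached saturation at 30 °C; 1 = growth at the plate median or of vehicle wells; lower values mean less growth of the strain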
# Conditions: growth OD
compound,measurement,setting,value
COc1ccc2c(c1O)OCC1c3cc4c(cc3OC21)OCO4 (stereo unspecified),normalized growth,"S. cerevisiae deletion strains, locus YAL013W, strain DEP1, stronger effect = lower value",0.991
same,normalized growth,"S. cerevisiae deletion strains, locus YBR021W, strain FUR4, stronger effect = lower value",0.964
same,normalized growth,"S. cerevisiae deletion strains, locus YBR229C, strain ROT2, stronger effect = lower value",0.96
same,normalized growth,"S. cerevisiae deletion strains, locus YCL029C, strain bik1, stronger effect = lower value",1
same,normalized growth,"S. cerevisiae deletion strains, locus YDL035C, strain GPR1, stronger effect = lower value",0.935
same,normalized growth,"S. cerevisiae deletion strains, locus YDL074C, strain BRE1, stronger effect = lower value",0.882
same,normalized growth,"S. cerevisiae deletion strains, locus YDL101C, strain DUN1, stronger effect = lower value",0.953
same,normalized growth,"S. cerevisiae deletion strains, locus YDL134C, strain PPH21, stronger effect = lower value",0.986
same,normalized growth,"S. cerevisiae deletion strains, locus YDL185W, strain tfp1, stronger effect = lower value",0.957
same,normalized growth,"S. cerevisiae deletion strains, locus YDL192W, strain arf1, stronger effect = lower value",0.986
same,normalized growth,"S. cerevisiae deletion strains, locus YDR101C, strain arx1, stronger effect = lower value",0.986
same,normalized growth,"S. cerevisiae deletion strains, locus YDR150W, strain NUM1, stronger effect = lower value",0.983
same,normalized growth,"S. cerevisiae deletion strains, locus YDR162C, strain NBP2, stronger effect = lower value",0.88
same,normalized growth,"S. cerevisiae deletion strains, locus YDR318W, strain mcm21, stronger effect = lower value",0.979
same,normalized growth,"S. cerevisiae deletion strains, locus YDR388W, stronger effect = lower value",1
same,normalized growth,"S. cerevisiae deletion strains, locus YDR502C, strain sam2, stronger effect = lower value",0.952
same,normalized growth,"S. cerevisiae deletion strains, locus YEL061C, strain CIN8, stronger effect = lower value",0.987
same,normalized growth,"S. cerevisiae deletion strains, locus YER110C, stronger effect = lower value",0.994
same,normalized growth,"S. cerevisiae deletion strains, locus YER155C, strain BEM2, stronger effect = lower value",1
same,normalized growth,"S. cerevisiae deletion strains, locus YER167W, strain BCK2, stronger effect = lower value",1
same,normalized growth,"S. cerevisiae deletion strains, locus YGL078C, strain dbp3, stronger effect = lower value",0.983
same,normalized growth,"S. cerevisiae deletion strains, locus YGL086W, strain mad1, stronger effect = lower value",0.996
same,normalized growth,"S. cerevisiae deletion strains, locus YGL248W, strain PDE1, stronger effect = lower value",0.974
same,normalized growth,"S. cerevisiae deletion strains, locus YGR078C, strain PAC10, stronger effect = lower value",0.909
same,normalized growth,"S. cerevisiae deletion strains, locus YGR135W, strain pre9, stronger effect = lower value",0.958
same,normalized growth,"S. cerevisiae deletion strains, locus YGR229C, strain SMI1, stronger effect = lower value",0.909
same,normalized growth,"S. cerevisiae deletion strains, locus YGR252W, strain gcn5, stronger effect = lower value",0.857
same,normalized growth,"S. cerevisiae deletion strains, locus YHR030C, strain SLT2, stronger effect = lower value",1
same,normalized growth,"S. cerevisiae deletion strains, locus YHR079C, strain IRE1 (second series), stronger effect = lower value",0.982
same,normalized growth,"S. cerevisiae deletion strains, locus YHR094C, strain hxt1, stronger effect = lower value",1
same,normalized growth,"S. cerevisiae deletion strains, locus YHR129C, strain ARP1, stronger effect = lower value",0.988
same,normalized growth,"S. cerevisiae deletion strains, locus YHR200W, strain rpn10, stronger effect = lower value",0.998
same,normalized growth,"S. cerevisiae deletion strains, locus YIL066C, strain RNR3, stronger effect = lower value",0.974
same,normalized growth,"S. cerevisiae deletion strains, locus YIL073C, strain SPO22, stronger effect = lower value",1.01
same,normalized growth,"S. cerevisiae deletion strains, locus YIL125W, strain kgd1, stronger effect = lower value",0.99
same,normalized growth,"S. cerevisiae deletion strains, locus YIR030C, strain dcg1, stronger effect = lower value",0.986
same,normalized growth,"S. cerevisiae deletion strains, locus YJL095W, strain BCK1, stronger effect = lower value",0.924
same,normalized growth,"S. cerevisiae deletion strains, locus YJL134W, strain LCB3, stronger effect = lower value",0.998
same,normalized growth,"S. cerevisiae deletion strains, locus YJL168C, strain set2, stronger effect = lower value",0.987
same,normalized growth,"S. cerevisiae deletion strains, locus YJL187C, strain SWE1 (second series), stronger effect = lower value",0.939
same,normalized growth,"S. cerevisiae deletion strains, locus YJR043C, strain POL32, stronger effect = lower value",0.987
same,normalized growth,"S. cerevisiae deletion strains, locus YJR075W, strain HOC1, stronger effect = lower value",0.939
same,normalized growth,"S. cerevisiae deletion strains, locus YKL009W, strain mrt4, stronger effect = lower value",0.92
same,normalized growth,"S. cerevisiae deletion strains, locus YKL068W, stronger effect = lower value",0.998
same,normalized growth,"S. cerevisiae deletion strains, locus YKL085W, strain MDH1 (second series), stronger effect = lower value",1.01
same,normalized growth,"S. cerevisiae deletion strains, locus YKL085W, strain MDH1, stronger effect = lower value",1.01
same,normalized growth,"S. cerevisiae deletion strains, locus YKL190W, strain CNB1, stronger effect = lower value",0.979
same,normalized growth,"S. cerevisiae deletion strains, locus YKR001C, strain vps1, stronger effect = lower value",0.963
same,normalized growth,"S. cerevisiae deletion strains, locus YLR039C, strain RIC1, stronger effect = lower value",0.846
same,normalized growth,"S. cerevisiae deletion strains, locus YLR058C, strain SHM2, stronger effect = lower value",0.971
same,normalized growth,"S. cerevisiae deletion strains, locus YLR102C, strain apc9, stronger effect = lower value",0.983
same,normalized growth,"S. cerevisiae deletion strains, locus YLR262C, strain YPT6, stronger effect = lower value",0.851
same,normalized growth,"S. cerevisiae deletion strains, locus YLR268W, strain sec22, stronger effect = lower value",0.938
same,normalized growth,"S. cerevisiae deletion strains, locus YLR330W, strain CHS5, stronger effect = lower value",0.991
same,normalized growth,"S. cerevisiae deletion strains, locus YLR342W, strain FKS1 (second series), stronger effect = lower value",0.946
same,normalized growth,"S. cerevisiae deletion strains, locus YLR371W, strain rom2, stronger effect = lower value",1
same,normalized growth,"S. cerevisiae deletion strains, locus YLR418C, strain cdc73, stronger effect = lower value",0.903
same,normalized growth,"S. cerevisiae deletion strains, locus YML016C, strain PPZ1, stronger effect = lower value",0.992
same,normalized growth,"S. cerevisiae deletion strains, locus YML032C, strain rad52, stronger effect = lower value",0.987
same,normalized growth,"S. cerevisiae deletion strains, locus YML124C, strain tub3, stronger effect = lower value",1.01
same,normalized growth,"S. cerevisiae deletion strains, locus YMR078C, strain ctf18, stronger effect = lower value",0.988
same,normalized growth,"S. cerevisiae deletion strains, locus YMR223W, strain ubp8, stronger effect = lower value",0.976
same,normalized growth,"S. cerevisiae deletion strains, locus YMR263W, strain SAP30, stronger effect = lower value",0.929
same,normalized growth,"S. cerevisiae deletion strains, locus YMR307W, strain GAS1, stronger effect = lower value",1.04
same,normalized growth,"S. cerevisiae deletion strains, locus YNL067W, strain RPL9B, stronger effect = lower value",0.929
same,normalized growth,"S. cerevisiae deletion strains, locus YNL128W, strain TEP1, stronger effect = lower value",0.929
same,normalized growth,"S. cerevisiae deletion strains, locus YNL153C, strain GIM3, stronger effect = lower value",0.936
same,normalized growth,"S. cerevisiae deletion strains, locus YNL233W, strain BNI4, stronger effect = lower value",0.971
same,normalized growth,"S. cerevisiae deletion strains, locus YNL250W, strain rad50, stronger effect = lower value",0.994
same,normalized growth,"S. cerevisiae deletion strains, locus YNL271C, strain bni1, stronger effect = lower value",0.98
same,normalized growth,"S. cerevisiae deletion strains, locus YNL298W, strain CLA4, stronger effect = lower value",0.958
same,normalized growth,"S. cerevisiae deletion strains, locus YNL307C, strain MCK1, stronger effect = lower value",0.904 (active)
same,normalized growth,"S. cerevisiae deletion strains, locus YNL322C, strain KRE1, stronger effect = lower value",0.981
same,normalized growth,"S. cerevisiae deletion strains, locus YNR052C, strain pop2, stronger effect = lower value",0.987
same,normalized growth,"S. cerevisiae deletion strains, locus YOL006C, strain TOP1, stronger effect = lower value",0.783
same,normalized growth,"S. cerevisiae deletion strains, locus YOL012C, strain htz1",1.07
same,normalized growth,"S. cerevisiae deletion strains, locus YOL147C, strain pex11, stronger effect = lower value",1
same,normalized growth,"S. cerevisiae deletion strains, locus YOR061W, strain CKA2, stronger effect = lower value",0.969
same,normalized growth,"S. cerevisiae deletion strains, locus YOR069W, strain VPS5, stronger effect = lower value",1
same,normalized growth,"S. cerevisiae deletion strains, locus YOR136W, strain idh2, stronger effect = lower value",0.999
same,normalized growth,"S. cerevisiae deletion strains, locus YOR144C, strain elg1, stronger effect = lower value",0.994
same,normalized growth,"S. cerevisiae deletion strains, locus YOR184W, strain ser1, stronger effect = lower value",0.907
same,normalized growth,"S. cerevisiae deletion strains, locus YOR316C, strain cot1, stronger effect = lower value",0.988
same,normalized growth,"S. cerevisiae deletion strains, locus YPL055C, strain LGE1, stronger effect = lower value",0.883
same,normalized growth,"S. cerevisiae deletion strains, locus YPL241C, strain CIN2, stronger effect = lower value",0.99
same,normalized growth,"S. cerevisiae deletion strains, locus YPR119W, strain clb2, stronger effect = lower value",0.999
same,normalized growth,"S. cerevisiae deletion strains, locus YPR141C, strain kar3, stronger effect = lower value",0.997
same,normalized growth,"S. cerevisiae deletion strains, locus YPR163C, strain tif3, stronger effect = lower value",0.964
same,normalized growth,"S. cerevisiae deletion strains, locus YPR167C, strain met16, stronger effect = lower value",0.984
same,normalized growth,"S. cerevisiae deletion strains, strain wtn01, stronger effect = lower value",0.946
same,normalized growth,"S. cerevisiae strains, strain wild type, stronger effect = lower value",0.994
